The record followed here is PubChem BioAssay (NCI).

Compounds without any hit were thinned out: in the full panel of roughly 83,000, 20% have a hit.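 Method: cells in 96-well plates; compound added at one concentration; 48 h incubation; percent growth measured; values under 10 scored active.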 A number with no mark means an inactive call. Activity calls are given as the source filed them.

Among the test systems are NCI-H23 lung; NCI-H226 lung; HOP-62 NSCLC; NCI-H460 lung; HOP-92 NSCLC; NCI-H522 lung; A549/ATCC NSCLC; 786-0 renal; COLO 205 colon; DU-145 prostate; K-562 leukemia; MDA-MB-231 breast; RXF 393 renal; SF-268 CNS; SF-295 CNS; SF-539 CNS; UACC-257 melanoma; M14 melanoma; MALME-3M melanoma.
What all share (test): NCI-60 one-dose screen, 48 h (100 = growth as untreated, 0 = no growth, -100 = all killed)
Common to all, as to conditions: 10 µM

Consider `Cc1cc(Br)nnc1Br`, for which the growth is 106% in the assay with NCI-H23 lung; 87.2% with NCI-H226 lung; 91.8% in the assay with HOP-62 NSCLC; 117% with NCI-H460 lung; 128% with HOP-92 NSCLC; 110% with NCI-H522 lung. The growth is 109% with A549/ATCC NSCLC; 104% in the assay on 786-0 renal; 100% with COLO 205 colon; 121% in the assay on DU-145 prostate; 99.5% in the assay with K-562 leukemia; 92.7% with MDA-MB-231 breast. In addition, the growth in the assay with RXF 393 renal was 120%; in the assay with SF-268 CNS, 107%; with SF-295 CNS, 111%; in the assay on SF-539 CNS, 87.9%; in the assay on UACC-257 melanoma it was 133%; in the assay with M14 melanoma, 96.8%.

Take `CCN(CC)CCCC(C)N=C(C1=C(C(=NC(C)CCCN(CC)CC)c2cccc(OC)c2)C(=O)NC1=O)c1cccc(OC)c1` (stereo not drawn): the growth in the assay with NCI-H23 lung is -18.4% (active); in the assay on NCI-H226 lung, -43.4% (active); in the assay on HOP-62 NSCLC it was -57.5% (active); in the assay on NCI-H460 lung, -47.1% (active); in the assay with HOP-92 NSCLC it was -66.1% (active); in the assay on NCI-H522 lung it was -64.5% (active). Besides, the growth in the assay on A549/ATCC NSCLC was -81.7% (active); in the assay with 786-0 renal, -8.78% (active); with COLO 205 colon, -89.9% (active); in the assay with DU-145 prostate, -5.08% (active); in the assay on K-562 leukemia, -44.2% (active); in the assay with RXF 393 renal it was -64.8% (active). Also, the growth in the assay with SF-268 CNS was -29.5% (active); in the assay on SF-295 CNS it was -53.5% (active); in the assay with SF-539 CNS, -85.3% (active); in the assay with UACC-257 melanoma, -95.2% (active); in the assay with M14 melanoma, -77.5% (active).

As to `Clc1ccc(Cc2ccncc2)cc1`, the growth with NCI-H23 lung is 105%; in the assay on NCI-H226 lung, 109%; with HOP-62 NSCLC it was 107%; with NCI-H460 lung, 113%; with HOP-92 NSCLC, 85.6%; in the assay with NCI-H522 lung it was 82%. Moreover, the growth in the assay on A549/ATCC NSCLC is 106%; in the assay on 786-0 renal, 97.3%; in the assay on COLO 205 colon it was 109%; with DU-145 prostate, 114%; in the assay with K-562 leukemia, 111%; with MDA-MB-231 breast, 99.5%. Also, the growth is 110% in the assay on RXF 393 renal; 96.2% in the assay on SF-268 CNS; 112% with SF-295 CNS; 104% in the assay with UACC-257 melanoma; 109% in the assay with M14 melanoma.

On to `CCN(CC)CCCC(C)Nc1c2ccc(Cl)cc2nc2ccc(OC)cc12` (stereo not drawn), for which the growth was 44.7% in the assay on NCI-H23 lung; 36.7% with NCI-H226 lung; 3.18% (active) with HOP-62 NSCLC; 2.49% (active) with NCI-H460 lung; 27.7% in the assay on HOP-92 NSCLC; 21.1% in the assay with NCI-H522 lung. In addition, the growth was 17.1% with A549/ATCC NSCLC; 25.6% in the assay with 786-0 renal; -71.9% (active) in the assay on COLO 205 colon; 16.1% in the assay on DU-145 prostate; 0.665% (active) in the assay on K-562 leukemia; 19.8% in the assay with MDA-MB-231 breast. The growth is -16.1% (active) in the assay with RXF 393 renal; 30.4% in the assay with SF-268 CNS; 26.8% in the assay on SF-295 CNS; -89.3% (active) in the assay with UACC-257 melanoma; -73.1% (active) with M14 melanoma.

In the case of `CC(C1=C(CN(C(=O)Cc2cn(-c3ccccc3)nc2-c2ccc(Cl)cc2)C(C)C)Cc2ccccc21)c1ccccn1` (stereo not drawn), the growth in the assay on NCI-H23 lung is 55.3%; in the assay on NCI-H226 lung, 69.9%; with HOP-62 NSCLC it was 92.7%; in the assay with NCI-H460 lung, 53.1%; in the assay on HOP-92 NSCLC it was 62.2%; in the assay with NCI-H522 lung it was 44.2%. Besides, the growth in the assay with A549/ATCC NSCLC is 61%; in the assay on 786-0 renal, 68.2%; in the assay with COLO 205 colon, 66.7%; in the assay with DU-145 prostate, 81%; in the assay on K-562 leukemia, 43.4%; in the assay on MDA-MB-231 breast, 60.2%. The growth in the assay on RXF 393 renal is 86.7%; in the assay on SF-268 CNS it was 74.5%; in the assay on SF-295 CNS, 75.2%; with SF-539 CNS, 87.2%; with UACC-257 melanoma, 67.3%; in the assay with M14 melanoma, 64.7%.

Consider `Cc1cc(=O)n2nnc3cc(C(F)(F)F)ccc3n12`, for which the growth was 101% in the assay on NCI-H23 lung; 115% in the assay on NCI-H226 lung; 117% in the assay on HOP-62 NSCLC; 114% in the assay with NCI-H460 lung; 93.9% in the assay with HOP-92 NSCLC; 97.4% in the assay on NCI-H522 lung. Moreover, the growth is 105% in the assay with A549/ATCC NSCLC; 104% in the assay with 786-0 renal; 108% with COLO 205 colon; 105% in the assay on DU-145 prostate; 99.1% with K-562 leukemia; 108% in the assay on MDA-MB-231 breast. Also, the growth in the assay with RXF 393 renal is 123%; in the assay on SF-268 CNS, 107%; in the assay on SF-295 CNS, 92.7%; with SF-539 CNS, 106%; with UACC-257 melanoma, 106%; in the assay with M14 melanoma, 113%.

Take `COc1ccc2nc3cc(Cl)ccc3c(N)c2c1`: the growth is -93.9% (active) in the assay with NCI-H23 lung; 36.7% in the assay with NCI-H226 lung; -94.3% (active) with HOP-62 NSCLC; -75.2% (active) in the assay with NCI-H460 lung; 91.3% with HOP-92 NSCLC; -75.8% (active) with NCI-H522 lung. Moreover, the growth in the assay on A549/ATCC NSCLC was -73% (active); in the assay on 786-0 renal, -98.9% (active); with COLO 205 colon, -87.6% (active); in the assay with DU-145 prostate it was -96.8% (active); with K-562 leukemia, -60.6% (active); in the assay with MALME-3M melanoma it was -71.8% (active). The growth with MDA-MB-231 breast is -94.1% (active); with RXF 393 renal, -98.1% (active); in the assay on SF-268 CNS, -85.7% (active); in the assay on SF-539 CNS it was -90.3% (active); in the assay on UACC-257 melanoma it was -81.2% (active); in the assay on M14 melanoma, -95.6% (active).

For the molecule `C=CCNCCN1C(=O)c2ccc3c4c(ccc(c24)C1=O)C(=O)N(CCNCC=C)C3=O`, the growth in the assay on NCI-H23 lung was -36.4% (active); in the assay on NCI-H226 lung, -51.6% (active); with HOP-62 NSCLC, -28.7% (active); in the assay on NCI-H460 lung it was -39.3% (active); with HOP-92 NSCLC it was -34.5% (active); with NCI-H522 lung, -79.7% (active). Also, the growth with A549/ATCC NSCLC was -71.4% (active); in the assay on 786-0 renal it was -2.95% (active); with COLO 205 colon, -90.5% (active); in the assay on DU-145 prostate it was -87.7% (active); with K-562 leukemia, 1.43% (active); in the assay on MDA-MB-231 breast, 5.12% (active). The growth is -74.3% (active) with RXF 393 renal; -17.5% (active) with SF-268 CNS; -73.1% (active) in the assay on SF-295 CNS; -90.6% (active) in the assay on SF-539 CNS; -90.3% (active) with UACC-257 melanoma; -84.3% (active) with M14 melanoma.

As for `O=C(Nc1ccc(OCc2nnc(-c3ccc(Cl)cc3)o2)c(F)c1)Nc1ccc(Cl)c(C(F)(F)F)c1`, the growth was -5.04% (active) in the assay on NCI-H23 lung; -4.39% (active) in the assay on NCI-H226 lung; 16.6% in the assay with HOP-62 NSCLC; 2.73% (active) in the assay on NCI-H460 lung; -19.3% (active) in the assay on HOP-92 NSCLC; -33.8% (active) in the assay with NCI-H522 lung. The growth was 12.8% with A549/ATCC NSCLC; 10.1% in the assay with 786-0 renal; -76.9% (active) in the assay on COLO 205 colon; 9.34% (active) in the assay with DU-145 prostate; 11.2% in the assay with K-562 leukemia; -10.2% (active) in the assay on RXF 393 renal. Also, the growth with SF-268 CNS was 22.5%; in the assay on SF-295 CNS it was 1.05% (active); in the assay with SF-539 CNS, 12.3%; in the assay on UACC-257 melanoma, -4.65% (active); in the assay with M14 melanoma, 3.31% (active).
